Over roughly 33,000 sequences, “E-score (-0.5 to 0.5)” has its median near -0.013; the highest 2% begin near 0.3. Many of the other results were omitted from the sample, so the highest values are more common in it than they were.
target: T1, Msn1 (UniProt P22148); experiment: PBM E-score (8-mer binding enrichment) (E-score (-0.5 to 0.5)); higher = stronger / more preferred TF binding; conditions: protein concentration: 200 nM; construct: GST-full length
T1 sequence: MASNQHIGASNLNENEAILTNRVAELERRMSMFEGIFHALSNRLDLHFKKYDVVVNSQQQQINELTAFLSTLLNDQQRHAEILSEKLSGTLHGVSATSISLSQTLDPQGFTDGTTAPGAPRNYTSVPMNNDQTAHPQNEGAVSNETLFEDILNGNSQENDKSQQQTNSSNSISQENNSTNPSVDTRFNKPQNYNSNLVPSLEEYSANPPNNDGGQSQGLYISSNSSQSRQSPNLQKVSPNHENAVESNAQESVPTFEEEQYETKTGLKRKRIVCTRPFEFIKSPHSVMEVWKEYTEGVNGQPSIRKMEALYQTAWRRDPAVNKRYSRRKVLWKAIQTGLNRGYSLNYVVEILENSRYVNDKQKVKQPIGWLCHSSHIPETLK
Method: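 Universal 'all 10-mer' protein binding microarrays (Agilent AMADID 015681) probed with GST-tagged S. cerevisiae TFs (full-length or DBD) made by in vitro transcription/translation (PURExpress), about 100-200 nM. Bound TF was detected with fluorescent anti-GST. Each ungapped 8-mer (which stands for itself and its reverse complement) is scored by the PBM enrichment score (E-score), a modified Wilcoxon-Mann-Whitney statistic from -0.5 to +0.5, computed with the Universal PBM Analysis Suite. Scale: above 0.35 generally sequence-specific binding.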

Sequence | PBM E-score
CCGGGATA | 0.101
TACACTGA | 0.0723
GTAGCGCA | -0.107
CGGAGGAC | 0.0943
ACAAATGA | 0.317
ATCGGACG | 0.00151
CTGGTACA | 0.329
CATGTCCA | 0.463
ACGACTCC | -0.181
GGAAGAAC | -0.012
AATGAGAG | -0.161
GCATTTAA | 0.0963
CTGGTATC | -0.0417
ATGTGTCG | 0.194
CCAGCCCC | -0.304
AAGGACCC | -0.0634
GCCTACCA | -0.174
CACTAATA | 0.0713
GTGCTGAA | -0.191
CGAAAGCG | 0.0854
GCAGACAA | 0.341
ACTTATAA | 0.333

Sequence | PBM E-score
AAGGACGC | 0.167
AGTCTCAA | -0.0719
CTTGGGCC | -0.266
AGGACACC | 0.255
GCCCGTTA | -0.266
CTCTGTCC | 0.34
CTGTCATA | 0.0936
TAAGGAGA | -0.255
TACACAAA | 0.205
TCGGACGA | 0.199
CGAGACAC | 0.183
CCCAGACA | 0.199
ACATTTAC | 0.333
CTTTGTTA | 0.215
TGGCGAAA | -0.095
CACAAGAC | -0.118
AACTTGAA | 0.101
ATCCGACA | 0.128
CGTGTCCC | 0.437
CTTGTCTC | 0.319
AAGGACAC | 0.449
AACGGACA | 0.344

Sequence | PBM E-score
CGGGGACG | -0.152
CCCAAGGG | -0.22
TACCGGGA | 0.148
GCGGAGCC | -0.139
AATCTAAG | 0.00698
AATTCAGG | 0.109
CGTTGCAG | -0.0934
TAGGACAA | 0.491
CGCCTCTA | -0.0484
ATCCCGAT | 0.125
AGAGAGAC | -0.0618
ACAATACA | 0.0447
ATGGGACC | 0.00395
GGTCACAA | -0.0198
CTGTACAA | 0.161
GCTCGAAA | -0.00351
GTAAGACA | 0.305
ATAGGACC | -0.11
CAATTGTA | 0.184
GGGAGCAC | -0.276
CGATGCAC | -0.295
AACCTACA | 0.0149

Sequence | PBM E-score
TACACATA | 0.0567
AGGACGTC | 0.177
ACAGCGTG | 0.0507
CGACAGAA | 0.167
AAGTCCTC | 0.244
CATTGTCC | 0.456
GCTGTGCC | 0.00582
CGATTGAC | 0.151
AAGGACTT | 0.347
ACCCCACA | -0.0822
CTGGTCGC | -0.0171
CTCGCGAC | 0.0116
CCAAATAC | -0.058
GACATGTC | 0.455
CGATTGTC | 0.348
CAGCGTTA | -0.131
ATACAAAG | 0.254
AGAAATAT | 0.181
ACTGCGGG | -0.124
ACAAGTCC | 0.363
